Screens from PubChem.
ALDH1A1 block: qHTS Assay for Inhibitors of Aldehyde Dehydrogenase 1 (ALDH1A1) | Aldehyde dehydrogenase 1A1 (Homo sapiens), P00352 | Purified ALDH1A1, NADH fluorescence, propionaldehyde substrate | Potency, µM (top dose mostly 75.3 µM), without a hit: top-dose activity, negative = inhibition, hits mostly inhibitors | 220,000 tested, 7.3% active | AID 1030, 2008; active = well fitted inhibition curve with a large enough effect, not every such curve was filed as active; inconclusive = small, poorly fitted or top-dose-only effect, or another doubt; inactive = no such curve, though single readings can be large or run the other way;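 note: potency is the fitted concentration of half-maximal effect; plate controls were no enzyme wells and a reference inhibitor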
Target sequence (P00352 whole entry, looked up): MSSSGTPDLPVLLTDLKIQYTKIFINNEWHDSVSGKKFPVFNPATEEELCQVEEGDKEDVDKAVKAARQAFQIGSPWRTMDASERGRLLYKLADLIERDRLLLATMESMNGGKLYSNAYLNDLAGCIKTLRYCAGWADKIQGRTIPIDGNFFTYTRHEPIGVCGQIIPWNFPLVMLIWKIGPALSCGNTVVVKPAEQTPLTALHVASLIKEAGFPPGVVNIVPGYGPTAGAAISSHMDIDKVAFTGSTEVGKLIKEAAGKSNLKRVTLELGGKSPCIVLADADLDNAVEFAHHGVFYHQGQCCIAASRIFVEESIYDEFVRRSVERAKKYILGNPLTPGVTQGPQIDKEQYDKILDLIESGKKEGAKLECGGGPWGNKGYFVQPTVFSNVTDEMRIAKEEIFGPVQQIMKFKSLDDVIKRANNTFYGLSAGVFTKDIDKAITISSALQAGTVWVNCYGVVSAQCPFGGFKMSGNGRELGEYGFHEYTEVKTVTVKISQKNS
miR-21 act: qHTS Assay for Modulators of miRNAs and/orActivators of miR-21; HeLa miR-21 FLuc reporter, luciferase, 48 h; Potency, µM (highest dose often 38.3 µM), inactives show at the top dose activity change, positive = activation, most hits filed as activators; 340,000 tested, under 10 active; AID 2288, 2010;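 note: % of control where 0% means no effect; miR-21 action dims this reporter so a rising signal means less miR-21 action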
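HeLa cells endogenously expressing miR-21, stably carrying CMV-driven firefly luciferase with a downstream miR-21 binding site, 2000 cells/well. Titrations up to approximately 40 uM, 48 hours; luciferase luminescence read.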
Sfp PPTase inh: qHTS Assay for Inhibitors of Bacillus subtilis Sfp phosphopantetheinyl transferase (PPTase) | 4'-phosphopantetheinyl transferase ffp (Bacillus subtilis), Q9F4F7 | Biochemical Sfp PPTase activity, qHTS | Potency, µM, inactives show largest response in the series, negative = inhibition, most hits filed as inhibitors | 310,000 tested, 3.5% active;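 note: the enzyme is Sfp with the accession as filed and its product quenches rhodamine fluorescence; potency is the fitted concentration of half-maximal effect; 0% = enzyme reaction without inhibitor and -100% = no enzyme wells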
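Fluorescence-quenching assay: 15 nM Sfp-PPTase preincubated 15 min at room temperature with compound, then 5 uM rhodamine-CoA and 12.5 uM BHQ-2-labelled YbbR peptide added. Fluorescence (ex 525/em 598 nm) read at start and after 30 min; difference gives rate.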
G9a inh: qHTS Assay for Inhibitors of Histone Lysine Methyltransferase G9a; Histone-lysine N-methyltransferase EHMT2 (Homo sapiens), Q96KQ7; G9a H3K9 monomethylation, AlphaScreen, 2 h; Potency, µM (titrated, usually from 102 µM), for the others: top-dose activity, negative = inhibition, actives largely listed as inhibitors; 350,000 tested, 8.8% active; AID 504332, 2011; note: potency is the fitted concentration of half-maximal effect; % is set by controls: 0 for no effect and ±100 for the full control effect; nearly all actives have a fitted effect of over 75% in size
Target sequence (Q96KQ7 913-1193 limits assumed): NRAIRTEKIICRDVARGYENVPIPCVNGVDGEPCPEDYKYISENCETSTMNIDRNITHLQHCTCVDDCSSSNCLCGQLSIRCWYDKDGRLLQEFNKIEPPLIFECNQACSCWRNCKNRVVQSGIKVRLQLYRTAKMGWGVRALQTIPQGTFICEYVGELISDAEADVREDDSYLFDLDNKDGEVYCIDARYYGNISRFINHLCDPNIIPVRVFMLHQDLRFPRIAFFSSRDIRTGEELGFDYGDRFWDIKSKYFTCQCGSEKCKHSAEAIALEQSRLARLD
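AlphaScreen read-out: biotin-H3K9 peptide (500 nM) methylation by 20 nM enzyme with 20 uM SAM, 2 h at room temperature after 15 min compound preincubation; anti-monomethyl H3K9 antibody plus donor/acceptor beads, 10 min dark.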
JMJD2E inh: qHTS Assay for Inhibitors of Human Jumonji Domain Containing 2E (JMJD2E) | 230,000 tested, 1.6% active | Potency, µM (top dose mostly 57.1 µM), inactives show at the top dose activity change, negative = inhibition, hits mostly inhibitors | AID 2147, 2009 | JMJD2E catalytic domain, FDH-coupled NADH fluorescence (FDH is formaldehyde dehydrogenase) | Lysine-specific demethylase 4E (Homo sapiens), B2RXH2; active = well fitted inhibition curve with a large enough effect, not every such curve was filed as active; inconclusive = small, poorly fitted or top-dose-only effect, or another doubt; inactive = no such curve, though single readings can be large or run the other way;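 note: potency is the fitted concentration of half-maximal effect; 0% = wells with enzyme and -100% = buffer wells without enzyme; nearly all actives have a fitted effect of over 50% in size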
LMNA splice mod: qHTS Assay for Modulators of Lamin A Splicing | 200,000 tested, 0.01% active | HeLa LMNA splicing GFP/RFP minigene ratio, 48 h | Potency, µM (top dose mostly 46.1 µM), for the others: top-dose ratio change, negative = inhibition, hits mostly inhibitors | AID 1487, 2009; active = well fitted inhibition curve with a large enough effect in the signal ratio, with a control signal flat, not every such curve was filed as active; inconclusive = small, poorly fitted or top-dose-only effect, or effect the other way, or a change in a side signal; the % refers to the signal ratio; note: potency is the fitted concentration of half-maximal effect; % is set by controls: 0 for no effect and ±100 for the full control effect
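S3 HeLa stable clones carrying a lamin A-EGFP splicing minigene plus DsRed2 were seeded at 600 cells/well in Opti-MEM with 2% FBS, pin-dosed and incubated 48 h at 37°C. Acumen cytometry (488 nm) gave the GFP/RFP total-intensity ratio.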
* hit, by the source's call; [ ] = another dose, or the depositor's remark. In the library only some 13% were active in any assay of this set; here they are far more common. Unless noted, calls come from the whole dose curve; as a rule, active = well fitted curve in the direction sought with a large enough effect; inconclusive = small, poorly fitted or top-dose-only effect, or another doubt; inactive = no such curve, though single readings can be large; an effect the other way counts as inactive or inconclusive.

`Cc1nnc(N2C(=O)C(=O)/C(=C(/O)c3ccc4c(c3)OCCO4)C2c2ccc([N+](=O)[O-])cc2)s1` (stereo not drawn) gave miR-21 act -13.4%, Sfp PPTase inh -6.5% and G9a inh 28.2µM*.
Screening COc1ccc(CNC(=O)C/C(C)=N/NC(=O)c2cc(OC)cc(OC)c2)cc1 returned miR-21 act 22.5%, Sfp PPTase inh 10.0% and G9a inh 15.3%.
CN(C)c1ccc(CNc2nc(-c3ccco3)nn2C(=O)c2cccc([N+](=O)[O-])c2)cc1 was read as miR-21 act -47.2%, G9a inh 7.94µM* and LMNA splice mod 9.4%[46 µM].
`CSc1ccc(S(=O)(=O)N2CCC(C(=O)NC3CC3)CC2)cc1` gave miR-21 act 2.7%, Sfp PPTase inh 9.9% and G9a inh 35.5µM*.
Screening Cc1ccc(/C=C2\CCCC3=C2NC(=S)NC3c2ccc(C)cc2)cc1 (stereo not drawn) returned ALDH1A1 block inconclusive, miR-21 act -7.6%, Sfp PPTase inh 25.1µM*, G9a inh 8.91µM*, JMJD2E inh inconclusive and LMNA splice mod inconclusive.
For Cc1cccc(C)c1OCCCN1CCCC1 the results were ALDH1A1 block inconclusive, miR-21 act -3.7%, Sfp PPTase inh -15.1%, G9a inh 10µM*, JMJD2E inh -24.9% and LMNA splice mod 6.4%.
Screening CN(C)c1ccc(C2N(c3ccc(Cl)cc3)C(=O)C3CCCN32)cc1 (stereo not drawn) returned ALDH1A1 block 0.794µM*, miR-21 act -20.5%, Sfp PPTase inh 2.3%, G9a inh -78.0%, JMJD2E inh -1.1% and LMNA splice mod 0.2%.
Screening CCn1ccc2cc(S(=O)(=O)N3CCCN(C(=O)Nc4cccc(Cl)c4)CC3)ccc21 returned miR-21 act 4.5%, G9a inh 6.2%[59 µM] and LMNA splice mod 8.5%[46 µM].
`O=C(/C=C/c1ccc(Br)cc1)NC(=S)N1CCOCC1` gave ALDH1A1 block inconclusive, miR-21 act -9.2%, Sfp PPTase inh -6.0%, G9a inh 70.8µM* and JMJD2E inh -4.2%.
CC1=NN(c2ccccc2)C(=O)[C@@H]1N=Nc1ccc(S(N)(=O)=O)cc1 was read as ALDH1A1 block 12.6%[13.5 µM].
Screening CC1CCN(C(CNS(=O)(=O)c2ccccc2)c2ccccc2)CC1 (stereo not drawn) returned G9a inh -16.3%[2.33 µM].
Cc1ccc(C(=O)OCC(=O)Nc2ncc(Cl)cc2Cl)cc1NC(=O)c1ccco1 was read as ALDH1A1 block inconclusive, miR-21 act 3.6%, Sfp PPTase inh 0.5%, G9a inh 44.7µM*, JMJD2E inh 4.8% and LMNA splice mod 17.9%.
Cc1cc(C)c(Cn2c(=O)n(CCCC(=O)NCc3ccc4c(c3)OCO4)c(=O)c3sccc32)c(C)c1 was read as miR-21 act -2.1% and G9a inh -9.0%[59 µM].
Screening Cc1ccc([C@@H]2[C@@H]3C(=O)N(c4ccccc4)C(=O)[C@@H]3[C@]3(C)C(=O)N(Cc4ccccc4)CC(=O)N23)o1 returned miR-21 act 0.1% and Sfp PPTase inh 8.4%.
`CC(OC(=O)c1cc(=O)[nH]c2ccccc12)C(=O)Nc1ccccc1F` (stereo not drawn) gave G9a inh 31.6µM*.
CCCCn1c(N)c(N(CCOC)C(=O)c2ccc(-c3ccc(C(C)=O)cc3)o2)c(=O)[nH]c1=O was read as G9a inh 12.6µM*.
`Clc1cccc(OCCN2CCCC2)c1` gave miR-21 act -3.3%, Sfp PPTase inh 12.2% and G9a inh inconclusive.
For CC1CCc2[nH]nc(C(=O)O)c2C1 (stereo not drawn) the results were ALDH1A1 block 2.7%, miR-21 act -5.7%, Sfp PPTase inh -4.3%, G9a inh 28.2µM*, JMJD2E inh 1.8% and LMNA splice mod 4.3%.
CC(=O)NS(=O)(=O)c1ccc(NC(=O)c2ccc(S(=O)(=O)N3CCCC3)cc2)cc1 was read as G9a inh 16.8%[2.33 µM].
`CCc1cc(-c2n[nH]c(=S)n2-c2cccc(C)c2)cs1` gave ALDH1A1 block inconclusive, miR-21 act -20.6%, Sfp PPTase inh 50.1µM*, G9a inh inconclusive, JMJD2E inh inconclusive and LMNA splice mod -1.9%.
Screening Cc1ccc(/C=N/n2c(-c3cccs3)n[nH]c2=S)cc1 returned ALDH1A1 block inconclusive, miR-21 act -0.7%, Sfp PPTase inh -18.3%, G9a inh 0.447µM*, JMJD2E inh -23.7% and LMNA splice mod -4.9%.
Screening C/C(=N\N1CCN(Cc2ccccc2Cl)CC1)c1ccc([N+](=O)[O-])cc1 returned miR-21 act -5.6%, Sfp PPTase inh 7.0%, G9a inh 15.8µM* and JMJD2E inh 10.0%.
For COc1ccc(-n2c(Cc3cccn3C)nnc2SCC(=O)NC2CCCCC2)cc1 the results were ALDH1A1 block -12.9%, miR-21 act -1.7%, Sfp PPTase inh -0.6%, G9a inh inconclusive, JMJD2E inh -3.1% and LMNA splice mod -4.9%.
`COc1ccc2c(c1)OC(C)(C)C(c1ccccc1)C2c1ccc(OCCN2CCCC2)cc1` (stereo not drawn) gave Sfp PPTase inh 50.1µM* and G9a inh inconclusive.
For Cn1nnnc1SCCCNCc1cccc(OCc2ccccc2)c1 the results were miR-21 act -8.5%, G9a inh 1.4%[59 µM] and LMNA splice mod 6.8%[46 µM].
Cc1noc(/C=C/c2ccco2)c1S(=O)(=O)N1CCC(C(=O)NCc2ccco2)CC1 was read as ALDH1A1 block inconclusive, miR-21 act -3.6%, Sfp PPTase inh 19.4%, G9a inh -23.3%[59 µM], JMJD2E inh -9.9% and LMNA splice mod 9.8%.
c1cc2c(cc1C1CCCCC1)c1c3n2CCN[C@H]3CCC1 was read as ALDH1A1 block inconclusive, Sfp PPTase inh 5.62µM* and JMJD2E inh -14.6%.
Screening CNS(=O)(=O)c1ccc(C)cc1 returned ALDH1A1 block 2.7%, miR-21 act -2.4%, Sfp PPTase inh 10.7%, G9a inh 20.9%[59 µM], JMJD2E inh 6.7% and LMNA splice mod 3.2%.
For O=C(N/N=C/c1ccccn1)C(=O)N1CCCCCC1 the results were miR-21 act -1.0%, Sfp PPTase inh 44.7µM*, G9a inh inconclusive and JMJD2E inh inconclusive.
